Values joined by “and” are separate entries in the source; they are usually repeats but may differ in a detail not shown here. Equal entries are not always repeated. Records with an inconclusive call do not appear. Active and inactive are the calls of the source. Unless noted, calls follow the shape of the dose curve; as a rule, active = well fitted cell-killing curve with a large enough effect; inconclusive = small, poorly fitted or top-dose-only effect; inactive = flat fitted curve, though single readings scatter.

Experimental findings from PubChem BioAssay (NCATS) are described below.

Sequence of Phenylethanolamine N-methyltransferase (Homo sapiens) (P11086 whole entry, looked up): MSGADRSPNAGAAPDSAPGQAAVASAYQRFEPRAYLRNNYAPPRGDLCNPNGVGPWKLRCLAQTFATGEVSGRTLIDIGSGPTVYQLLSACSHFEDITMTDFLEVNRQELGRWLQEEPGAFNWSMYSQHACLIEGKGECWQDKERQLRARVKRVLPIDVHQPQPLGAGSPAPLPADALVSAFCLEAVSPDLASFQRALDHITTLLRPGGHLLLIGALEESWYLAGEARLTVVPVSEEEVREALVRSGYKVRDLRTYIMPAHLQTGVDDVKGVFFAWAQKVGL
Sequence of Nicotinamide N-methyltransferase (Homo sapiens) (P40261 whole entry, looked up): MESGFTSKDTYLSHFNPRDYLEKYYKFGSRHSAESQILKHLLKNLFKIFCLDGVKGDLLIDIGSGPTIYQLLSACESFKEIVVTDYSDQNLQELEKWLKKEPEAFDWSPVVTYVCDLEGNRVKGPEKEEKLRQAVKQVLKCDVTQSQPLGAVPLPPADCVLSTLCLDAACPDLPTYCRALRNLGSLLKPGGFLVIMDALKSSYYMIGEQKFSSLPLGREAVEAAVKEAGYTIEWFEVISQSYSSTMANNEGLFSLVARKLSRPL

The target of the first assay is Guanidinoacetate N-methyltransferase (Homo sapiens) (UniProt Q14353). As to the kind of experiment: Confirmatory Screen for Target Class Profiling of Small Molecule Inhibitors of Methyltransferases (AID 1745852; calls by dose curve; also: potency is read from the fitted curve at half-maximal effect; as to activity change, negative = inhibition: % is scaled to controls: 0 for no effect and ±100 for the full control effect). To be noted: MTase-Glo luminescence, SAH detection, recombinant enzyme; activity change, negative = inhibition: at 57.3 µM (top of the series) unless noted.
On to `Cc1ccccc1C(OCCN(C)C)c1ccccc1` (stereo not given), for which the activity change, negative = inhibition stood at 6.46%.

With `CNCc1ccc(-c2[nH]c3cc(F)cc4c3c2CCNC4=O)cc1`, the activity change, negative = inhibition was -1.39%.

On to `CC(C)(Sc1ccc(CCN(CCCCC2CCCCC2)C(=O)NC2CCCCC2)cc1)C(=O)O`, for which the activity change, negative = inhibition was 2.53%.

Turning to `COc1cc2c(cc1OC)CN(CCc1ccc(NC(=O)c3cccc4c(=O)c5cccc(OC)c5[nH]c34)cc1)CC2`, the activity change, negative = inhibition was -0.294%.

For `Cc1cnc(Nc2ccc(OCCN3CCCC3)cc2)nc1Nc1cccc(S(=O)(=O)NC(C)(C)C)c1`, the activity change, negative = inhibition was -4.99%.

Regarding `CCN(CC)CCCC(C)Nc1ccnc2cc(Cl)ccc12` (stereo not given), the activity change, negative = inhibition is 2.04% [at 9.47 µM].

Take `NC[C@H](O)c1ccc(O)c(O)c1`: the activity change, negative = inhibition was -4.17%.

Take `CCCCCCCc1ccc(CCc2cccc(O)c2C(=O)O)cc1`: the activity change, negative = inhibition is -1.62%.

In the case of `CCc1cncnc1N1CCN(Cc2nc3ccc(C(F)(F)F)cc3[nH]2)CC1`, the activity change, negative = inhibition is 5.86%.

With `Cc1[nH]c(=O)c(C#N)cc1-c1ccc2nccn2c1`, the activity change, negative = inhibition worked out at 5.86%.

Regarding `CCCS(=O)(=O)Nc1ccc(F)c(C(=O)c2c[nH]c3ncc(-c4ccc(Cl)cc4)cc23)c1F`, the activity change, negative = inhibition is -0.0685%.

Take `Nc1nccc(-c2ccc3noc(-c4ccc(Cl)cc4)c3c2)n1`: the activity change, negative = inhibition was determined as 4.33%.

In the case of `OC[C@H](Cc1ccccc1)Nc1nc(Oc2ccc3c(c2)CCC3)nc2c1ncn2Cc1ccc(-c2ccccc2)cc1`, the activity change, negative = inhibition is -8.58%.

Regarding `Oc1ccc(C2CNCCc3c2cc(O)c(O)c3Cl)cc1` (stereo not given), the Potency was 27.3 µM (active).

Take `COc1cc(Nc2ncc3c(n2)-c2ccc(Cl)cc2C(c2c(F)cccc2OC)=NC3)ccc1C(=O)O`: the activity change, negative = inhibition was found to be 2.21%.

Regarding `CS(=O)(=O)c1cccc(CNc2nc(Nc3ccc4c(c3)CCC(=O)N4)ncc2C(F)(F)F)c1`, the activity change, negative = inhibition is -3.15% and 1.66%.

The next assay has as its target Nicotinamide N-methyltransferase (Homo sapiens) (UniProt P40261). Described as above. To be noted: MTase-Glo luminescence, SAH detection, recombinant enzyme; measured here: NNMT max response; stronger effect = lower value.
On to `Cc1ccccc1C(OCCN(C)C)c1ccccc1` (stereo not given), for which the activity was -5.32%.

On to `CNCc1ccc(-c2[nH]c3cc(F)cc4c3c2CCNC4=O)cc1`, for which the activity was -24.3%.

For the molecule `CC(C)(Sc1ccc(CCN(CCCCC2CCCCC2)C(=O)NC2CCCCC2)cc1)C(=O)O`, the activity is -46.1%.

With `COc1cc2c(cc1OC)CN(CCc1ccc(NC(=O)c3cccc4c(=O)c5cccc(OC)c5[nH]c34)cc1)CC2`, the activity is -75.2%.

Turning to `Cc1cnc(Nc2ccc(OCCN3CCCC3)cc2)nc1Nc1cccc(S(=O)(=O)NC(C)(C)C)c1`, the activity was -31.4%.

For `CCN(CC)CCCC(C)Nc1ccnc2cc(Cl)ccc12` (stereo not given), the activity turned out to be 3.54%.

With `NC[C@H](O)c1ccc(O)c(O)c1`, the activity amounted to 2.1%.

On to `CCCCCCCc1ccc(CCc2cccc(O)c2C(=O)O)cc1`, for which the activity was -13.2%.

For the molecule `CCc1cncnc1N1CCN(Cc2nc3ccc(C(F)(F)F)cc3[nH]2)CC1`, the activity was -37.3%.

On to `Cc1[nH]c(=O)c(C#N)cc1-c1ccc2nccn2c1`, for which the activity was -3.4%.

Turning to `CCCS(=O)(=O)Nc1ccc(F)c(C(=O)c2c[nH]c3ncc(-c4ccc(Cl)cc4)cc23)c1F`, the activity was -26%.

As for `Nc1nccc(-c2ccc3noc(-c4ccc(Cl)cc4)c3c2)n1`, the activity was -9.7%.

For `OC[C@H](Cc1ccccc1)Nc1nc(Oc2ccc3c(c2)CCC3)nc2c1ncn2Cc1ccc(-c2ccccc2)cc1`, the activity was -17.3%.

For the molecule `Oc1ccc(C2CNCCc3c2cc(O)c(O)c3Cl)cc1` (stereo not given), the activity was -15.5%.

As for `COc1cc(Nc2ncc3c(n2)-c2ccc(Cl)cc2C(c2c(F)cccc2OC)=NC3)ccc1C(=O)O`, the activity was -15.5%.

With `CS(=O)(=O)c1cccc(CNc2nc(Nc3ccc4c(c3)CCC(=O)N4)ncc2C(F)(F)F)c1`, the activity is -47.6% and -27.3%.

The next assay concerns the target Phenylethanolamine N-methyltransferase (Homo sapiens) (UniProt P11086). Described as above. Conditions: MTase-Glo luminescence, SAH detection, recombinant enzyme; measured here: PNMT max response; stronger effect = lower value.
Consider `Cc1ccccc1C(OCCN(C)C)c1ccccc1` (stereo not given), for which the activity was -1.88%.

As for `CNCc1ccc(-c2[nH]c3cc(F)cc4c3c2CCNC4=O)cc1`, the activity was -15.2%.

Take `CC(C)(Sc1ccc(CCN(CCCCC2CCCCC2)C(=O)NC2CCCCC2)cc1)C(=O)O`: the activity is -8.68%.

Turning to `COc1cc2c(cc1OC)CN(CCc1ccc(NC(=O)c3cccc4c(=O)c5cccc(OC)c5[nH]c34)cc1)CC2`, the activity was -10.7%.

As for `Cc1cnc(Nc2ccc(OCCN3CCCC3)cc2)nc1Nc1cccc(S(=O)(=O)NC(C)(C)C)c1`, the activity was -8.53%.

Regarding `CCN(CC)CCCC(C)Nc1ccnc2cc(Cl)ccc12` (stereo not given), the activity is 0.752%.

As to `NC[C@H](O)c1ccc(O)c(O)c1`, the activity was 21.8%.

On to `CCCCCCCc1ccc(CCc2cccc(O)c2C(=O)O)cc1`, for which the activity was 1.23%.

For `CCc1cncnc1N1CCN(Cc2nc3ccc(C(F)(F)F)cc3[nH]2)CC1`, the activity was -14.9%.

In the case of `Cc1[nH]c(=O)c(C#N)cc1-c1ccc2nccn2c1`, the activity came out at 4.35%.

As for `CCCS(=O)(=O)Nc1ccc(F)c(C(=O)c2c[nH]c3ncc(-c4ccc(Cl)cc4)cc23)c1F`, the activity is -12.4%.

As for `Nc1nccc(-c2ccc3noc(-c4ccc(Cl)cc4)c3c2)n1`, the activity was -0.0134%.

Consider `OC[C@H](Cc1ccccc1)Nc1nc(Oc2ccc3c(c2)CCC3)nc2c1ncn2Cc1ccc(-c2ccccc2)cc1`, for which the activity was -16%.

Regarding `Oc1ccc(C2CNCCc3c2cc(O)c(O)c3Cl)cc1` (stereo not given), the activity is -4.58%.

As to `COc1cc(Nc2ncc3c(n2)-c2ccc(Cl)cc2C(c2c(F)cccc2OC)=NC3)ccc1C(=O)O`, the activity came out at 2.42%.

As for `CS(=O)(=O)c1cccc(CNc2nc(Nc3ccc4c(c3)CCC(=O)N4)ncc2C(F)(F)F)c1`, the activity was -7.63% and -9.92%.

Test system in a further assay: not listed separately
As to the kind of experiment: NCATS anti-infectives library activity on HEK293 viability as a counter-qHTS vs the C. elegans viability qHTS (AID 1745854). Also: % is scaled to controls: 0 for no effect and ±100 for the full control effect. Conditions: HEK293 viability counter-screen; series mostly up to 41.8 µM; activity change, negative = cytotoxicity: at the top concentration. Put shortly: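 Compounds were acoustically plated (several concentrations, 1:5, final up to 41.7 uM), then 1500 HEK293 cells added per well and incubated 24 hr at 37C, 5% CO2. CellTiter-Glo was added and luminescence read after 10 min.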
(In qHTS, concentration-response curves come from the screen itself.)
Take `CNCc1ccc(-c2[nH]c3cc(F)cc4c3c2CCNC4=O)cc1`: the “activity change, negative = cytotoxicity” value was -0.921% (inactive).

Consider `O=C(c1cc(Cc2n[nH]c(=O)c3ccccc23)ccc1F)N1CCN(C(=O)C2CC2)CC1`, for which the “activity change, negative = cytotoxicity” value was -22.7% (inactive).

With `COc1cc2c(cc1OC)CN(CCc1ccc(NC(=O)c3cccc4c(=O)c5cccc(OC)c5[nH]c34)cc1)CC2`, the “activity change, negative = cytotoxicity” value is -4.52% (inactive).

`O=C1CCC(N2C(=O)c3ccccc3C2=O)C(=O)N1` (stereo not given): the “activity change, negative = cytotoxicity” value was -18.1% (inactive).

Regarding `c1ccc([C@H]2CN3CCSC3=N2)cc1`, the “activity change, negative = cytotoxicity” value was -12.8% (inactive).

`CC(=O)Oc1ccccc1C(=O)O`: the “activity change, negative = cytotoxicity” value was -1.9% (inactive).

In the case of `C[C@]1(c2nc3c(C(N)=O)cccc3[nH]2)CCCN1`, the “activity change, negative = cytotoxicity” value was -22.7% (inactive).

As to `Cn1cnc2c(F)c(Nc3ccc(Br)cc3Cl)c(C(=O)NOCCO)cc21`, the “activity change, negative = cytotoxicity” value was -25% (inactive).

As for `Cc1cnc(NC(=O)C2=C(O)c3ccccc3S(=O)(=O)N2C)s1`, the “activity change, negative = cytotoxicity” value is -2.81% (inactive).

With `CCCC(CCC)C(=O)O`, the “activity change, negative = cytotoxicity” value is -2% (inactive).

In the case of `Nc1nc2c(ncn2COCCO)c(=O)[nH]1`, the “activity change, negative = cytotoxicity” value was 4.92% (inactive).

As for `NC(=O)c1ccc(I)c([N+](=O)[O-])c1`, the “activity change, negative = cytotoxicity” value is -2.21% (inactive).

As to `Nc1nc2[nH]cc(CCc3ccc(C(=O)N[C@@H](CCC(=O)O)C(=O)O)cc3)c2c(=O)[nH]1`, the “activity change, negative = cytotoxicity” value was 10% (inactive).

`CNC(=O)c1ccc(N2C(=S)N(c3ccc(C#N)c(C(F)(F)F)c3)C(=O)C2(C)C)cc1F`: the “activity change, negative = cytotoxicity” value was 0.867% (inactive).

Take `CCCc1nc2c(C)cc(-c3nc4ccccc4n3C)cc2n1Cc1ccc(-c2ccccc2C(=O)O)cc1`: the “activity change, negative = cytotoxicity” value is 0.0731% (inactive).

In the case of `COc1ccc2nc(S(=O)Cc3ncc(C)c(OC)c3C)[nH]c2c1` (stereo not given), the “activity change, negative = cytotoxicity” value is -3.11% (inactive).

For `CN1CCN(CCCN2c3ccccc3Sc3ccc(C(F)(F)F)cc32)CC1`, the “activity change, negative = cytotoxicity” value is -22.3% (inactive).
